Screening data as filed in PubChem.
USP2a block = blocks human ubiquitin-specific protease USP2a. O75604. USP2 core, Ub-CHOP2 coupled fluorogenic reporter, 485/531. Potency, µM (top dose mostly 38.3 µM), inactives show at the highest dose activity change, negative = inhibition, actives largely listed as inhibitors. 330,000 compounds, 0.01% hits. AID 463254;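 note: plate controls were DMSO wells for no effect and full inhibition by NEM control for full effect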
Target sequence (O75604 whole entry, looked up): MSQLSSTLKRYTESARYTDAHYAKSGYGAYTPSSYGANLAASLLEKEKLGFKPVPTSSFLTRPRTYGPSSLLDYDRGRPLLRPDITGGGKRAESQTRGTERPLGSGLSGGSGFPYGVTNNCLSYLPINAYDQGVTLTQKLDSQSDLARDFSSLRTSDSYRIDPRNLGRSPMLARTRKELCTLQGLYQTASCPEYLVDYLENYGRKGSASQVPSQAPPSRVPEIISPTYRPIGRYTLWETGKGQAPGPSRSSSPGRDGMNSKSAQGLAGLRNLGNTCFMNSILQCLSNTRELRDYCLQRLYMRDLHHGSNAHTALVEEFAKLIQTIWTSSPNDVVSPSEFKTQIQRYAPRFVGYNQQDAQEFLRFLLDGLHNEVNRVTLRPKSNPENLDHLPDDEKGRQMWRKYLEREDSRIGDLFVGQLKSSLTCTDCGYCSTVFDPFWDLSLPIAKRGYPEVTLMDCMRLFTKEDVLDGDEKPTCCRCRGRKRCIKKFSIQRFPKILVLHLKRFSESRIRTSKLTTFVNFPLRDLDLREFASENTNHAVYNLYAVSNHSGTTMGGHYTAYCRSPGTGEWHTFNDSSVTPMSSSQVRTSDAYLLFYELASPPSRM
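Deubiquitinase activity read as fluorescence (485/531 nm) after Ub-CHOP2 cleavage activates the enterokinase reporter on its substrate; USP2 core 10nM, Ub-CHOP2 and substrate 25nM each, 30min compound preincubation then 60min RT; data normalized to NEM, curves fitted.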
12-LOX inh = blocks human arachidonate 12S-lipoxygenase. purified 12hLO, xylenol orange hydroperoxide absorbance. Potency, µM (series often up to 108 µM), for inactives: at the top dose activity change, negative = inhibition, hits mostly inhibitors. 580,000 compounds, 1.1% hits. AID 1671190; note: % is set by controls: 0 for no effect and ±100 for the full control effect
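Purified human 12hLO at 150 nM in 25 mM Hepes, 0.01% Triton X-100, pH 7.0, preincubated 15 min at room temperature with compound. Reaction started with 40 uM arachidonic acid, 30 min at room temperature. Hydroperoxide measured by Fe-xylenol orange, 573/405 nm absorbance ratio.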
TSG101-PTAP inh = blocks PTAP/TSG101 interaction to inhibit HIV-1 budding; AID 493005; Potency, µM (highest dose often 115 µM), for inactives: at the top dose activity change, negative = inhibition, most hits filed as inhibitors; Fluorescence polarization, FITC-PTAP peptide / Tsg101 binding; 340,000 tested, under 10 active; active = well fitted inhibition curve with a large enough effect in the main read-out, with a control signal flat, not every such curve was filed as active; inconclusive = small, poorly fitted or top-dose-only effect, or effect the other way, or a change in a side signal; inactive = no such curve, though single readings can be large or run the other way; note: % of control where 0% means no effect
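Fluorescence polarization binding of Tsg101 binding domain (10 uM final) to FITC-labeled PTAP peptide (50 nM final) in HEPES pH 7.5 buffer with NaCl, Tween 20, EDTA, TCEP. Compounds added before peptide; binding 20 min at RT.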
Eya2 inh = Eya2 (human) phosphatase inhibition | O00167 | recombinant Eya2, OMFP fluorescence dephosphorylation (OMFP is methylfluorescein phosphate) | Potency, µM (highest dose often 76.9 µM), for inactives: at the highest dose activity, negative = inhibition, usual class: inhibitors | 330,000 compounds, 0.006% hits; note: % is set by controls: 0 for no effect and ±100 for the full control effect
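Eya2 protein (added as 0.2 uM solution) was preincubated with compound for 10 min at ambient temperature in 50 mM HEPES pH 7.5, 50 mM NaCl, 5 uM MgCl2, 0.05% BSA, 1 mM DTT. OMFP (added at 50 uM) then reacted 10 min; fluorescence read at 485/525 nm.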
An asterisk follows results filed as active; ? = inconclusive; . = no result shown; ! = not active in a repeat; [ ] = dose if it differs, or a comment. Sampled rows, rich in hits. Any-hit rate of the full collection: about 1.1%. Unless noted, calls come from the whole dose curve; as a rule, active = well fitted curve in the direction sought with a large enough effect; inconclusive = small, poorly fitted or top-dose-only effect, or another doubt; inactive = no such curve, though single readings can be large; an effect the other way counts as inactive or inconclusive. Potency is the fitted concentration of half-maximal effect.

SMILES	USP2a block	12-LOX inh	TSG101-PTAP inh	Eya2 inh
CCCn1c(N)c(-c2csc(NC)n2)c(=O)n(C)c1=O	.	7.9µM*	.	.
O=C(CCl)N1c2ccccc2Sc2c1ccc1ccccc21	.	35µM*	-1%	.
C=C(C)C(=O)Oc1ccc(N=Nc2ccc(C)cc2)ccc1=O	.	22µM*	-5%	.
CC1CCCN(CCCOc2ccc(Br)cc2Cl)C1 (stereo unspecified)	2%	1.1µM*	-1%	10%
Cc1ccccc1-c1csc(C(O)(c2ccccc2)C(F)(F)F)n1 (stereo unspecified)	.	45µM*	.	.
CCOC(=O)c1ccc2c(c1)[n+](CC)c(C)n2-c1ccccc1	0%	?	-2%	-6%
Cc1ccc2nc(C)c(C(=O)N3CCN(S(=O)(=O)c4cc(F)ccc4F)CC3)cc2c1	.	-7%	.	.
COc1ccc(C(=O)N2CCCC(c3noc(COc4ccccc4)n3)C2)cn1 (stereo unspecified)	.	44%	.	.
COc1cccc(CN2CCCC(N3CCN(c4cccc(C(F)(F)F)c4)CC3)C2)c1O (stereo unspecified)	.	7%	.	.
c1cncc(-c2cncnc2-n2ccnc2)c1	.	7.9µM*	.	.
Cc1cn[nH]c1	0%	3.4µM*!	-1%	7%
Cc1cc(F)ccc1S(=O)(=O)Nc1ccc(N2CCCC2)c(F)c1	.	4µM*	.	.
CCN1c2cc(C(=O)Nc3ccc(C)c(F)c3)ccc2C(=O)N2CCCCCC21 (stereo unspecified)	.	7%	.	.
COc1ccccc1C1/C(=C(/O)c2ccccc2)C(=O)C(=O)N1CC(C)O (stereo unspecified)	5%	3.5µM*	-1%	12%
COc1ccc(OCCCC(=O)Oc2ccc3oc4ccccc4c3c2)cc1	.	13µM*	.	.
Cc1ccc(NC2=CC(=O)C(=O)c3ccccc32)cc1	-5%	-22%	-11%	-22%
CCOc1cccc(-c2cc(C(=O)O)c3ccc(C)c(C)c3n2)c1	.	40µM*	.	.
CCOc1ccc(NC(=O)c2c(NCc3ccc(C)o3)sc3c2CCCCC3)cc1	.	40µM*	.	.
CC(C)c1ccc(OCCCCN2CCCCC2)cc1	3%	0%	1%	4%
Cc1ccc2nc(C3CCCN(Cc4cccc(-c5cccnc5)c4)C3)[nH]c(=O)c2c1 (stereo unspecified)	.	46%	.	.
Cc1ccc(C2=NOC(=O)/C2=C\C=C\c2ccccc2)cc1	9%	1.1µM*	1%	-7%
COc1ccc(NC(=S)NC(=O)/C=C/c2cccs2)cc1	0%	-23%	-1%	9%
COc1ccc(CCN2CCC(CNC(=O)c3cnn(-c4ccc(C)cc4)c3C3CCN(C(=O)OC(C)(C)C)CC3)CC2)cc1	.	40µM*	.	.
CCNc1ccc(Br)cc(C(=O)/C=C/c2ccc3c(c2)OCO3)c1=O	6%	3.2µM*	6%	1%
Cc1c(C(=O)OC(C)C)sc(N)c1C#N	.	11%	.	.
SMILES	USP2a block	12-LOX inh	TSG101-PTAP inh	Eya2 inh
Cc1ccc(C)c(Cn2ccn3nc(-c4ccc(F)cc4)c(CO)c3c2=O)c1	.	25%	.	.
CC(C)(C)NC(=O)c1nn(-c2ccccc2)c(=O)c2ccccc12	.	34%	.	.
COc1ccc2nc3n(c2c1)[C@@H](CNCc1ccc(C(F)(F)F)cc1)COC3	.	32%[176 µM]	.	.
S=C(NCc1ccccc1)NC1CCCCC1	1%	-29%	0%	-10%
CC(C)c1ccc(NC(=O)C2CCN(c3cc(C(F)(F)F)ncn3)CC2)cc1	.	16%	.	.
COc1cc(-n2c(-c3ccccc3)n[nH]c2=S)c(OC)cc1Cl	0%	28µM*	-4%	-2%
CC1CCCC/C1=N\NC(=S)Nc1ccccc1 (stereo unspecified)	1%	?	0%	-4%
CNC(=S)N/N=C(\C)c1cccc(C(F)(F)F)c1	2%	22µM*	1%	1%
Cn1c(COc2cccc3cccnc23)nnc1SCC(=O)O	0%	7.9µM*!	-1%	4%
C/C(CCC12CC3CC(CC(C3)C1)C2)=N\NC(N)=S	4%	10µM*	-8%	-28%
O=C(CCCn1c(SCC(=O)NC2CCCCC2)nc2ccccc2c1=O)NCC1CCCO1 (stereo unspecified)	0%	-14%	-5%	8%
Cc1cccc(NC(=O)CSc2cccc3cccnc23)c1	2%	?	-3%	-3%
O=c1cc(-c2ccncc2)oc2c(-c3ccccc3F)nccc12	.	-2%[176 µM]	.	.
Cn1cc(CN[C@H]2[C@H](O)[C@H](O)C[C@@H]2c2cccnc2)c2ccccc21	.	45µM*	.	.
COc1ccccc1/C=C/c1nc(C#N)c(N(C)Cc2ccccc2)o1	.	0%	.	.
OC(c1ccccc1)(c1ccccc1)C1CCN(CCCOc2ccc(-c3ccc(F)cc3F)cc2)CC1	.	40µM*	.	.
Cc1coc(C)c1C(=O)CC1(O)C(=O)N(CCc2ccccc2)c2ccccc21 (stereo unspecified)	2%	40µM*	-4%	-23%
Cc1cc2nn(-c3cccc4ccccc34)nc2cc1N	-1%	?	-1%	-6%
CCOc1ccc(-c2n[nH]c(=S)n2Cc2ccccc2)cc1	1%	?	-1%	-16%
Cc1sc(N2CCOCC2)nc1-c1ccc(NS(C)(=O)=O)cc1	.	35µM*	.	.
CC1CCC(N2CCC(=O)CC2)CC1 (stereo unspecified)	.	2%	.	.
C=CCNC(=O)CCNC(=O)N1CCN(C(=O)c2cc3ccccc3[nH]2)CC1	.	13%	.	.
CCC1(O)CCCN(C(=O)c2coc(COc3ccc4ccc(OC)cc4c3)n2)C1 (stereo unspecified)	.	1%	.	.
CC(=O)Nc1ccc(Nc2nc(-c3sc(C)nc3C)cs2)cc1	3%	16µM*!	-2%	11%
CCn1nc([N+](=O)[O-])c(C(C#N)c2nc3cc(C(F)(F)F)ccc3s2)c(Cl)c1=O (stereo unspecified)	-12%	?	-9%	-7%
SMILES	USP2a block	12-LOX inh	TSG101-PTAP inh	Eya2 inh
O=c1c2ccccc2c(C=NC2CCS(=O)(=O)C2)c(O)n1-c1ccccc1 (stereo unspecified)	1%	0%	-2%	-13%
N#Cc1c(SCC(=O)Nc2nc3ccc(Br)cc3s2)sc2c(O)cc(=O)[nH]c12	1%	16µM*	?	8%
CCNc1sc(C(C)=O)c(N)c1C#N	.	3.2µM*	.	.
COc1ccc(NC2CC(=O)N(c3ccccc3)C2=O)cc1 (stereo unspecified)	-1%	22%	0%	-16%
COc1ccccc1N1CCN(CC(=O)Nc2nccs2)CC1	8%	20µM*	-2%	5%
CCCc1csc(N)c1C(=O)OCC	.	7.9µM*	.	.
C#CCOCCOCCOCCNc1nc(N2CCN(C(=O)CCCCCCCCCCNC(=O)[C@H](CCCN=C(N)N)n3cc(C[C@@H](C)CC)nn3)CC2)nc(N2CCN(C(=O)CCCCCCCCCCNC(=O)[C@@H]([C@H](C)CC)n3cc(CCCCCN)nn3)CC2)n1	10µM*	.	.	?
NCc1cccc(-c2ccc(OC(F)(F)F)cc2)c1	.	1%[12.5 µM]	.	.
CCCCC1CCC(=O)O1 (stereo unspecified)	.	-5%[176 µM]	.	.
C#CCOc1ccc(/C=C2/C(=O)ON=C2C)cc1Cl	0%	8.9µM*	-8%	-7%
O=C(N/N=C/c1ccc(-c2ccc(S(=O)(=O)Nc3ncccn3)cc2)o1)c1cc2ccccc2cc1O	?	13µM*	-5%	22%
